These results are taken from PubChem BioAssay (Tox21).

A number with no mark means an inactive call. Records with an inconclusive call do not appear. Active and inactive are the calls of the source. Unless noted, calls follow the shape of the dose curve; as a rule, active = well fitted curve in the direction sought with a large enough effect in the repeat runs; inconclusive = weak or mixed curves; inactive = no such curve, though single readings can be large; an effect the other way counts as inactive or inconclusive.

Assay [1] in a line: qHTS assay to identify small molecule agonists of the estrogen receptor alpha (ER-alpha) signaling pathway in the presence of an antagonist - cell viability counter screen (AID 1259386).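 Also: series mostly up to about 92 µM; cells exposed to compounds for 22 h at 37 °C before the viability read; nearly all actives have a fitted effect of over 30% in size.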 In short, it runs like this:
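The test measures whether compounds kill ER-alpha reporter cells (VM7Luc4E2) under antagonist co-treatment (ICI-182,780, 10.0nM). Fluorescence from CellTiter-Fluor is read after a 22hr exposure.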

The target of assay [2] is Progesterone receptor (Homo sapiens) (UniProt P06401). The assay is described as follows: qHTS assay to identify small molecule agonists of the progesterone receptor (PR) signaling pathway (AID 1346784; calls by dose curve; also: nearly all actives have a fitted effect of over 30% in size). In short, it runs like this: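 The screen uses PR-UAS-bla HEK 293T cells in charcoal-stripped serum (2%). Compounds are applied for 16 hr at 37C after a 6 hr pre-incubation, and reporter activity is detected with a FRET beta-lactamase substrate after 2 hr at room temperature.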
On the technique in general: qHTS replaces the single test concentration by a dilution series.

The target is the same in assay [3]. As to the kind of experiment: qHTS assay to identify small molecule antagonists of the progesterone receptor (PR) signaling pathway (AID 1346795; active = well fitted inhibition curve with a large enough effect in the signal ratio in the repeat runs, not every such curve was filed as active; the % refers to the signal ratio). Put shortly:
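After 6 hr plating at 37C in 2% stripped-serum medium, PR-UAS-bla HEK293T cells got compounds, then 1 nM R5020. Sixteen hours later, LiveBLAzer substrate was applied for 2 hr at room temperature and fluorescence was recorded.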

Assay [4] in a line: qHTS assay to identify small molecule antagonists of the progesterone receptor (PR) signaling pathway - cell viability counter screen (AID 1346798). Also: series mostly up to about 92 µM; nearly all actives have a fitted effect of over 50% in size. Put shortly:
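Viability was determined by ATP-based luminescence (CellTiter-Glo) in PR-UAS-bla HEK293T cells cultured in 2% charcoal-stripped serum and incubated 16 hr with compounds under R5020 stimulation.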

The nature of assay [5]: qHTS assay to identify small molecule agonists of the progesterone receptor (PR) signaling pathway - cell viability counter screen (AID 1346799; calls by dose curve; also: nearly all actives have a fitted effect of over 45% in size). In short, it runs like this: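 Viability was scored by ATP luminescence (CellTiter-Glo, 30 min, room temperature) in the same wells used for the reporter readout, after 16 hr compound exposure of PR-UAS-bla HEK293T cells.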
The nature of assay [6]: qHTS assay to identify small molecule antagonists of the TGF-beta/Smad signaling pathway - cell viability counter screen (AID 1346824). Also: nearly all actives have a fitted effect of over 50% in size. In short, it runs like this: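 Cytotoxicity counter-screen run in the same wells as the beta-lactamase Smad reporter read: CellTiter-Glo luminescence after 30 min at room temperature. HEK 293T SBE-bla cells had 5 hr compound exposure at 37 C with TGF-beta1 (0.25 ng/mL stock).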

Assay [7] can be described thus: qHTS assay to identify small molecule agonists of the TGF-beta/Smad signaling pathway - cell viability counter screen (AID 1346829). Also: top concentration of the series differs between compounds; nearly all actives have a fitted effect of over 45% in size. In short, it runs like this: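 Here the cytotoxicity of library compounds is measured in SBE-bla HEK 293T cells treated for 5 hr, using CellTiter-Glo added to wells already read for the beta-lactamase reporter.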
Assay [8] is described as follows: qHTS assay to identify small molecule agonists of the TGF-beta/Smad signaling pathway (AID 1346859; active = well fitted activation curve with a large enough effect in the signal ratio in the repeat runs, not every such curve was filed as active; the % refers to the signal ratio; also: series mostly up to about 77 µM). Put shortly:
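Dual-wavelength fluorescence (460/530 nm emission) quantified beta-lactamase expression under the Smad binding element in HEK 293T cells following 5 hr compound treatment at 37 C.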

The target in assay [9] is Thyrotropin-releasing hormone receptor (Homo sapiens) (UniProt P34981). As to the kind of experiment: qHTS assay to identify small molecule antagonists of the thyrotropin-releasing hormone receptor (TRHR) signaling pathway (AID 1346877; active = well fitted inhibition curve with a large enough effect in the repeat runs, not every such curve was filed as active; also: series mostly up to about 51 µM). In short, it runs like this: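 Overnight-plated (18 h, 37 °C) HEK293 cells expressing TRHR were dye-loaded 2 h, treated with compound, then stimulated with TRH at 1 nM final. Fluorescence intensity was captured every second for 3 min.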

The target is the same in assay [10]. The assay is described as follows: qHTS assay to identify small molecule agonists of the thyrotropin-releasing hormone receptor (TRHR) signaling pathway (AID 1346891; calls by dose curve;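 also: HEK293 cells expressing TRHR with calcium dye readout; series mostly up to about 58 µM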). In short, it runs like this:
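Kinetic fluorescence (3 min, 1 s intervals) reported intracellular calcium after compound transfer onto TRHR-Hek293 cells pre-loaded with dye for 2 h at 37 °C.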

Assay [11] in a line: Human pregnane X receptor (PXR) small molecule agonists, qHTS cell viability counter screen (AID 1346977). Also: nearly all actives have a fitted effect of over 50% in size. In short, it runs like this:
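HepG2 cells stably carrying the PXR-Luc reporter are cultured with 5% charcoal-stripped FBS and treated with compounds for 24hr. CellTiter-Fluor is added at 23hr and fluorescence is read after 1hr.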

Assay [12] can be described thus: Caspase-3/7 induction in HepG2 cells by small molecules, qHTS assay (AID 1346978). Also: nearly all actives have a fitted effect of over 15% in size. In short, it runs like this: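 Caspase-3/7 induction was measured by Caspase-Glo 3/7 luminescence (30 min, room temperature) after a 17 hr compound exposure of wild-type HepG2 cells seeded at 2,000 per well and pre-incubated 5 hr.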
The nature of assay [13]: Caspase-3/7 induction in CHO-K1 cells by small molecules, qHTS cell viability counter screen (AID 1346979). Also: nearly all actives have a fitted effect of over 35% in size. In short, it runs like this: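 Seeding: 1,500 CHO-K1 cells/well. Rest: 5hr, 37C. Treatment: compounds in DMSO, 16hr. Read: CellTiter-Fluor, 1hr, fluorescence.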
A short description of assay [14]: Caspase-3/7 induction in CHO-K1 cells by small molecules, qHTS assay (AID 1346980). Also: nearly all actives have a fitted effect of over 15% in size. In short, it runs like this:
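Luminescent Caspase-Glo 3/7 read (30min, room temperature) quantified apoptosis induction. Cells were wild-type CHO-K1, treated with compound for 17hr at 37 C and 5% CO2.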

The nature of assay [15]: Caspase-3/7 induction in HepG2 cells by small molecules, qHTS cell viability counter screen (AID 1346981). Also: series mostly up to about 92 µM; nearly all actives have a fitted effect of over 30% in size. Put shortly: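 Treatment of HepG2 cells with DMSO-delivered compounds ran 16 hr at 37 C following a 5-hr pre-incubation of 2,000 cells/well. CellTiter-Fluor fluorescence, read after 1 hr, served as the viability measure in a qHTS format.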
The target in assay [16] is Nuclear receptor subfamily 1 group I member 2 (Homo sapiens) (UniProt O75469). The assay is described as follows: Human pregnane X receptor (PXR) small molecule agonists, qHTS assay (AID 1346982). Also: nearly all actives have a fitted effect of over 35% in size. Also: potency is read from the fitted curve at half-maximal effect. In short, it runs like this:
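Stable HepG2 line reporting PXR-mediated CYP3A4 expression via luciferase. Treatment: 24 hr with compounds in DMSO at 37 C. Detection: ONE-Glo luminescence.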

In assay [17] the target is Cytochrome P450 2D6 (Homo sapiens) (UniProt P10635). The assay is described as follows: Cytochrome P450 Family 2 Subfamily D Member 6 (CYP2D6) small molecule antagonists: luciferase reporter qHTS assay (AID 1671196). Also: series mostly up to about 120 µM; nearly all actives have a fitted effect of over 50% in size. Put shortly:
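Chemicals tested for interference with CYP2D6 activity; proluciferin substrate, NADPH regeneration, 1 h at room temperature, luminescent detection.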
In general terms: In a reporter assay the amount or activity of a reporter protein is the signal.

Chain of Progesterone receptor (Homo sapiens) (P06401 whole entry, looked up): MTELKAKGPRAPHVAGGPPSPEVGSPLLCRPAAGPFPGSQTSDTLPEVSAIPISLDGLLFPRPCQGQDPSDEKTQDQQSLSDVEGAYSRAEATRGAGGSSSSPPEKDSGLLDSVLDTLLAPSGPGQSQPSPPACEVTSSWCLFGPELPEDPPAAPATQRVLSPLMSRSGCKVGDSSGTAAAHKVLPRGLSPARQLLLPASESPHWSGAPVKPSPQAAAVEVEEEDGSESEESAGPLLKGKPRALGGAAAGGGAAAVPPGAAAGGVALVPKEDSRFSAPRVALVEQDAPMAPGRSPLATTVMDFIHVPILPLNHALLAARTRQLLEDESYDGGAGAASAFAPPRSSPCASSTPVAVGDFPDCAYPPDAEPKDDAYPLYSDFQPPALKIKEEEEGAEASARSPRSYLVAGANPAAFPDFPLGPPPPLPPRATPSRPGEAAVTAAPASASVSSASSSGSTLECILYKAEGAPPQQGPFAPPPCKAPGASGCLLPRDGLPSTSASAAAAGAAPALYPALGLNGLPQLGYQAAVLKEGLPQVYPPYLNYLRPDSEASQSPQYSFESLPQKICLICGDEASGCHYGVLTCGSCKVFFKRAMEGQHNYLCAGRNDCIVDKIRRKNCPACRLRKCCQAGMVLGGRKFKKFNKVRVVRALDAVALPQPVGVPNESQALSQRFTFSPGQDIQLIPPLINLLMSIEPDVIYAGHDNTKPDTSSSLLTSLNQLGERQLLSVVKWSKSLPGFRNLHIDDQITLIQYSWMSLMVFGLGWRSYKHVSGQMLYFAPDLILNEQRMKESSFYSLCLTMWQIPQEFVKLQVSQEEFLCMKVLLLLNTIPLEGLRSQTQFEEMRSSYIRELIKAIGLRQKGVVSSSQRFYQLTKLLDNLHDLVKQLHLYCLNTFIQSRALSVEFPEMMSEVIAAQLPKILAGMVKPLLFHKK
Chain of Cytochrome P450 2D6 (Homo sapiens) (P10635 whole entry, looked up): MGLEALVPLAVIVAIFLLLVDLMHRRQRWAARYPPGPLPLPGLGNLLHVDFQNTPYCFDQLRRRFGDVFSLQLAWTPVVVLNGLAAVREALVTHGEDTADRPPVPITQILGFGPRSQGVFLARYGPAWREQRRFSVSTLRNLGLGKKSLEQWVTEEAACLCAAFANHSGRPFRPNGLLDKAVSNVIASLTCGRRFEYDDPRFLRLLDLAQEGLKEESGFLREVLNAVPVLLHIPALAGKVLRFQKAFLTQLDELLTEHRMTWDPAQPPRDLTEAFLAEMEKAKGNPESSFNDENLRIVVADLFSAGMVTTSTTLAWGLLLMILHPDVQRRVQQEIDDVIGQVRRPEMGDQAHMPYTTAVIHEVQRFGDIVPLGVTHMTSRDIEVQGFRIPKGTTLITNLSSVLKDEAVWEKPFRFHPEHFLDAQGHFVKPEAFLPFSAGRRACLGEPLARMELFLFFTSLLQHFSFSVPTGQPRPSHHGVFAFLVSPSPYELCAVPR
Chain of Nuclear receptor subfamily 1 group I member 2 (Homo sapiens) (O75469 whole entry, looked up): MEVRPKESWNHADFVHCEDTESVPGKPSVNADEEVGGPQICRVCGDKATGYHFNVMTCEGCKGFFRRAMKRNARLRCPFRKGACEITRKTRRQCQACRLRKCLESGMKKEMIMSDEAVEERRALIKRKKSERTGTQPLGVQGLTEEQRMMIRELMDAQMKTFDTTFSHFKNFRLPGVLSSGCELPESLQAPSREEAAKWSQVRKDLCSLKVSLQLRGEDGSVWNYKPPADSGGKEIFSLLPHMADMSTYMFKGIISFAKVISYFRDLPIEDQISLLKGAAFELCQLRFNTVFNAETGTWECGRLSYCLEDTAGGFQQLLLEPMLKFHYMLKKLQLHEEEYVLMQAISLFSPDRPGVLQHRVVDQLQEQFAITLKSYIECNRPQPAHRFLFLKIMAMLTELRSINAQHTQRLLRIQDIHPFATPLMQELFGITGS
Chain of Thyrotropin-releasing hormone receptor (Homo sapiens) (P34981 whole entry, looked up): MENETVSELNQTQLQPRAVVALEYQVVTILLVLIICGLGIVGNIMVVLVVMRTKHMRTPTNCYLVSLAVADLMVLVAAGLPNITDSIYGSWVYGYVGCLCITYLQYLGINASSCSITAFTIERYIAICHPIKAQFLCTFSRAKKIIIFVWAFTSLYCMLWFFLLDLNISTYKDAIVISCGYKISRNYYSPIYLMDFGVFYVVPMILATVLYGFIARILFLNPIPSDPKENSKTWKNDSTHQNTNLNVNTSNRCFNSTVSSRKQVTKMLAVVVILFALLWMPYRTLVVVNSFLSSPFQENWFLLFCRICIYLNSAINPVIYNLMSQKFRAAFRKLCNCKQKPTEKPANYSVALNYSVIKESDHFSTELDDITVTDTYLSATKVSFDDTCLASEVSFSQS

Regarding `NC(=O)c1cccc([N+](=O)[O-])c1`, the Potency result in [1], in [2], in [3], in [4], in [5] and in assay [6] was “inactive” in each case. Further, the Potency entry in assay [7], in assay [8], in assay [9], in [11], in assay [12] and in [13] was “inactive” each time. Moreover, the Potency result in assay [14], in assay [15], in assay [16] and in [17] was “inactive” throughout. Also, the outcome in assay [10] was inactive.

With `NC(=S)NC(N)=S`, the Potency entry in assay [1], in assay [2], in assay [3], in [4], in assay [5] and in [6] was “inactive” in each case. Besides, the Potency entry in assay [7], in [9], in assay [11], in assay [12], in assay [13] and in assay [14] was “inactive” throughout. In addition, in assay [15], the Potency result was “inactive”. For the same compound, the compound was called inactive in assay [10].

`O=C(O)Cc1ccccc1Nc1c(Cl)cccc1Cl`: the Potency entry in assay [1], in assay [2], in assay [3], in assay [4], in [5] and in [6] was “inactive” throughout. Further, the Potency result in assay [7], in [8], in [9], in [11], in assay [12] and in assay [13] was “inactive” in each case. In addition, the Potency entry in assay [14], in assay [15], in [16] and in [17] was “inactive” throughout. Besides, in assay [10], the call was inactive.

Take `O=C(/C=C/c1ccccc1)OC/C=C/c1ccccc1`: the Potency entry in assay [1], in assay [2], in [3], in [4], in assay [5] and in assay [6] was “inactive” each time. Further, the Potency entry in assay [7], in assay [8], in assay [9], in assay [11], in assay [12] and in [13] was “inactive” throughout. Further, the Potency entry in [15] and in assay [17] was “inactive” in each case. In addition, in assay [10], the compound was called inactive.

As for `CCC(CC)C(C)CCOC(C)=O` (configuration not stated), the Potency entry in assay [1], in assay [2], in assay [3], in assay [4], in assay [5] and in assay [6] was “inactive” in each case. Besides, the Potency result in assay [7], in assay [8], in assay [9], in assay [11], in assay [12] and in [13] was “inactive” in each case. Moreover, the Potency result in assay [14], in assay [15] and in assay [17] was “inactive” throughout. In addition, in assay [10], the compound was called inactive.

Turning to `CC/C=C\CCCCCO`, the Potency result in [1], in assay [2], in assay [3], in assay [4], in assay [5] and in [6] was “inactive” in each case. In addition, the Potency result in [7], in [8], in [11], in [12], in assay [13] and in [14] was “inactive” in each case. For the same compound, the Potency entry in assay [15] and in assay [17] was “inactive” in each case.

Consider `Sc1nc2ccccc2s1`, for which the Potency entry in [1], in assay [2], in assay [3], in assay [4], in [5] and in assay [6] was “inactive” in each case. For the same compound, the Potency result in [7], in [8], in assay [9], in assay [11], in [12] and in assay [15] was “inactive” in each case. The outcome in assay [10] was inactive. Also, the Potency in [16] was 54.5 µM (active).
